Reference: the supplement of paper PMC11417369
Whole data set: some 25,000 sequences, median “ln(normalized median fluorescence intensity)” near 9.7, cut for the highest 2% near 11. The full list was thinned out, with the highest values kept by preference.

System: PfAP2-HC AP2 domain (GST-tagged)
Assay: gcPBM binding intensity (ln(normalized median fluorescence intensity)); higher = stronger DNA binding
In short: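 In this array assay, P. falciparum DNA-binding domains with a GST tag, expressed in E. coli, were applied for 1 h to primer-extended double-stranded 36-bp intergenic genomic probes and negative controls on an Agilent 4 × 180k array. Bound protein was visualised with Alexa488 anti-GST antibody at 488 nm. Binding intensity is the highest Masliner-normalised natural-log median intensity across replicate spots of either probe orientation.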

Row | Sequence | gcPBM binding intensity (ln)
1 | CAAAATATATATACCACACACACATACCTCTATTTG [CACACA_site1853] | 10.4
2 | CATACATACATACATACACACATACATATGTATTTA [CACACA_site5384] | 9.99
3 | TATGTTTTTCGGTATGCATGCATATGCTTAATAATA [TGCATGCA_site184] | 9.55
4 | AAATATTTATACCACACACACATACCTCTATTTGTA [CACACA_site6957] | 10.7
5 | AATTCAAATATAAATACACACACATAGCTACAAAAT [CACACA_site9386] | 10.3
6 | TAAATATATATATATAGTACAATATAATTATGATAT [XGTACX_site258] | 9.75
7 | ACATAGATCATAGGTTGTACGAAGGTATCCTTTATT [XGTACX_site694] | 9.65
8 | TGAACACCCACAAATACACACAAAAAAAATAAATAA [CACACA_site248] | 10.6
9 | AGAGAGAAAGCTATAACATGCAACAATTTTTAGAAA [TGCATGCA_site95] | 9.63
10 | CACACGCACGAACACACACACACACGCGCACATATA [CACACA_site6304] | 11
11 | AAAAAAAAAAAAAACACACACACACGCATACAAAAT [CACACA_site6794] | 10.6
12 | ATATTGTAAGTAAAATGTAATAAATATAATAAAATA [CACACA_negctrl_site697] | 9.76
13 | TTATAAAATGGGCAAACACACACAAAAAAAAGATAT [CACACA_site8476] | 10.9
14 | CAAACATATTAATGTACACACACCCACCCACAAACA [CACACA_site2752] | 10.4
15 | TATTAATTAAACCATACACACATAATTTTTTTATAA [CACACA_site843] | 9.85
16 | AATATTTTTTTATAAACACACATATATATAAATATA [CACACA_site3524] | 9.53
17 | CATACATACAGACACACACACATATAAATACATACA [CACACA_site6533] | 10.3
18 | CACAGATAAATTAACACACACACACCGATATATATA [CACACA_site6049] | 10.5
19 | AAAATCTATATTAACACACACACAAAAAAAAAAAAA [CACACA_site6738] | 10.6
20 | GCATAAGAAATAAATAGTACACACATAGACACACAC [XGTACX_site3095] | 11.3
21 | ACACATAAATGTATATATATATAAATATATGTATGT [CACACA_negctrl_site1532] | 9.82
22 | CACACGCACGAACACACACACACACGCATATAAATA [CACACA_site6302] | 10.9

Row | Sequence | gcPBM binding intensity (ln)
23 | TAAAAAATATAAACTGCACACACACTAATAAAGAAA [CACACA_site8119] | 11.1
24 | ATTAGTATTAGATGATGTACATTTATATTGAAATAT [XGTACX_site8537] | 9.63
25 | AAAAAAAAAATATCATGTACAAATATAATAAAATTT [XGTACX_site3896] | 9.79
26 | AAATATATTTCACGCACACACACCCCAAATAAATTT [CACACA_site3820] | 11.2
27 | GAATATTAAACAAACACACACACATATATTTATATA [CACACA_site7563] | 11.1
28 | AAAAAAAAAAAAATGTGTACATACATATATTTATAT [XGTACX_site3076] | 9.74
29 | TGTACATATATATAATATATATATCATCATATTTTC [CACACA_negctrl_site1750] | 9.69
30 | CTTTCGGTTGGAGAGGTGCGCTTCTCCTTTATAATA | 9.61
31 | AATATAGATACATATACACACACACCCATACATATA [CACACA_site9137] | 10.6
32 | AAAAAAAACGAACACACACACATTCAATATAAAACA [CACACA_site6170] | 10.5
33 | AAAAATGAATTATTTTGTACATATATATATATATAT [XGTACX_site3410] | 9.74
34 | CACAAAAATAGACACACACACATATAAATAAATATA [CACACA_site6598] | 10.4
35 | TGTTTCTAAGAATTTACACACAAAATATTTCTACAT [CACACA_site7846] | 9.9
36 | ATATGTTACAGACACACACACACATAAAAAAACAAA [CACACA_site3248] | 11.1
37 | ATACACAAAATTATTAAATCAATAAATATATGGTTT [CACACA_negctrl_site353] | 9.57
38 | ATATATATTTATATATGTACATATTTTTGTGTATTT [XGTACX_site1183] | 9.93
39 | CGGTATTTTTTAATTTGTACGCATATACAATAATTA [XGTACX_site8603] | 9.54
40 | AAATTTGGCAAACACACACACACACCCACAGAGACA [CACACA_site4490] | 11.3
41 | AACACCCACAGACACACACACAAAAATGATTAAAAA [CACACA_site2433] | 10.9
42 | GGCATACACGGACACACACACACACCGACATATATA [CACACA_site4493] | 11.5
43 | AAAAAAAAAAAAAAAAAAAAACACCCAAAAAAATAT [XGTACX_negctrl_site210] | 10.1
44 | AAATGGGTTTATTTAACACACAAAAGAAAAAATATA [CACACA_site1938] | 9.77

Row | Sequence | gcPBM binding intensity (ln)
45 | TAAAAATTGAAGCACACACACAAAAGAAATACAATA [CACACA_site1113] | 10.9
46 | TAATAAATCAAATGCACACACACAAAAAAAAAAAAA [CACACA_site161] | 10.3
47 | TGTTGCAAAACAAAAAAAAAAAAAAAAAATAATAAT [CACACA_negctrl_site1642] | 9.52
48 | AGCACCCACCAACACACACACACACCCACCCACCGA [CACACA_site368] | 11.2
49 | TTAAAAAATCACAACACACACACACGCAAAAAAAAA [CACACA_site6793] | 10.8
50 | ATATTTATATATATATGTACATATGTGTGTTTTTAT [XGTACX_site3956] | 9.91
51 | ATATATTTATATATTACACACAATATTGTAGACATA [CACACA_site4669] | 9.74
52 | ATTCCACTGTTTTAGTGTACTGGTCGTTTTTTTTTT [XGTACX_site1738] | 9.89
53 | AATAAAAAGGAACACACACACACACCGATATATATA [CACACA_site5895] | 11.2
54 | AATATATAAATATATACACACAAAAACATATATATA [CACACA_site1318] | 9.99
55 | AACTCACGAGGACACACACACATATATATATATATA [CACACA_site4711] | 10.2
56 | ATAGAAACATATTGACGTACAGTATAATAATACAGT [XGTACX_site197] | 9.91
57 | TATATCAAAATACATACACACATTTGTATATACATT [CACACA_site2696] | 10
58 | GATACCTATAGACACACACACATACCTATATACATA [CACACA_site7586] | 10.9
59 | AAGTAAAATAAGTATACACACATAAATATATATATA [CACACA_site685] | 10.1
60 | ATATAACAGAAACACACACACATATATATATATTAT [CACACA_site4140] | 11.3
61 | TGAATATTTACTTTAGCACACAATTTGTATTTGATT [CACACA_site960] | 9.86
62 | AGCAACCCCCTAGCTACACACATATAGATATAAATA [CACACA_site6577] | 10.6
63 | AAAAAATAAATAAACATAAATAAATAAATAAATATA [XGTACX_negctrl_site340] | 9.73
64 | AAAACAAATTAAAATCGTACAATTATAATGTTAATG [XGTACX_site180] | 9.7
65 | CGCACAAAAATATACACACACACATATATATTTATT [CACACA_site3645] | 10.4
66 | GATATATATTAATATACACACACACCGATATATATA [CACACA_site8462] | 10.2

Row | Sequence | gcPBM binding intensity (ln)
67 | TGGAAAATTATAAGGTGTACATATAAGCTATTATAT [XGTACX_site118] | 9.63
68 | AAACAATTTTTTAAAAGTACTTGAAAATTGTGAAAT [XGTACX_site2461] | 9.63
69 | TTTTCTAAAAAAAGTTGTACATCTTATTTATATTAT [XGTACX_site295] | 9.63
70 | AAAAAAGAATAGCACACACACATATATAAATATAAA [CACACA_site4518] | 10.5
71 | GTAATATGTATCCATACACACATACAGTTTATTTGC [CACACA_site6540] | 9.96
72 | TTCATTTTCATATATTGTACAAAATTTTATAAGGTT [XGTACX_site4522] | 9.58
73 | ATGTTAAACAAATCTATACACACGTATATGACAAAA [CACACA_site1783] | 9.71
74 | TACAATTTATGACACACACACAATAATACCTATATA [CACACA_site6704] | 10.3
75 | ACGATATTTTTGGTGACACACATATATATATATATA [CACACA_site126] | 9.8
76 | TATATTAATAGACACACACACATATTTATATTTATA [CACACA_site6859] | 11.1
77 | AAAAAAAAAAAAAATACACACAAACACAAATTAAAT [CACACA_site5982] | 10.8
78 | TAACTTGAATGGATATGTACATATATATATATATAT [XGTACX_site5990] | 10
79 | TACACGCATAGACACACACACACACGCATATAAATA [CACACA_site6446] | 11.3
80 | TTACAAATATTATAAAGTACAAACCAGTAGATTTTG [XGTACX_site2272] | 9.63
81 | AATATAAGGATATATACACACATAAATACATACATA [CACACA_site7859] | 9.99
82 | TATATATACATATACACACACACACCGATATATATA [CACACA_site8706] | 10.5
83 | TATAAATAAAAACACACACACACATATATATATATA [CACACA_site2268] | 10.7
84 | TAAATTAAAAAACACACACACAAAAAAAAAAAAAAA [CACACA_site2263] | 11.2
85 | TTTGGCTAGTTAGGCCGTACATGTAAATAATATATA [XGTACX_site1138] | 9.47
86 | AGGAAGGAAATAAATCAACACACATATATTATATAT [CACACA_site8678] | 9.87
87 | ATAGACAGCGCACAAACACACAAACACAGACCCCCA [CACACA_site4409] | 10.2
88 | TATATAGGTATATATACACACAACGGTTATAAATAT [CACACA_site4759] | 9.94
